Shown are actives, neighbours in structure and some others; about 19% of the full set was active somewhere.
DT40 TDP1 CPT = qHTS for Inhibitors of human tyrosyl-DNA phosphodiesterase 1 (TDP1): qHTS in cells in presence of CPT; Potency, µM (doses to about 46.2 µM), for the others: top-dose activity change, negative = growth inhibition, most hits filed as inhibitors; AID 686979, 2013; chicken DT40 Tdp1-/-;hTDP1 cells + 20 nM CPT, ATP luminescence, 48 h; 420,000 tested, 12% active; further: potency means the concentration at half of the fitted maximal effect; nearly all actives have a fitted effect of over 55% in size
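Chicken DT40 Tdp1-/- cells stably complemented with human TDP1 were seeded at 400 cells/well in medium containing 20 nM camptothecin, exposed to pin-transferred compounds, and grown at 37 °C for at least 48 hr. Viability was read as ATP luminescence.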
TDP1 cell noCPT = qHTS for Inhibitors of human tyrosyl-DNA phosphodiesterase 1 (TDP1): qHTS in cells in absence of CPT. 420,000 tested, 15% active. Potency, µM (series often up to 46.2 µM), for inactives: top-dose activity change, negative = growth inhibition, actives largely listed as inhibitors. DT40 Tdp1-/- hTDP1 cells, no CPT, ATP luminescence, 48 h; further: potency means the concentration at half of the fitted maximal effect; nearly all actives have a fitted effect of over 55% in size
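Readout: luminescence from CellTiter-Glo after 30 min in the dark at RT. Cells: DT40 Tdp1-/- with stable hTDP1, 400/well. Exposure: compounds alone, ≥48 hr, 37 °C.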
HT1080 IDH1KD tx = qHTS for induction of synthetic lethality in tumor cells producing 2HG: qHTS for the HT-1080-IDH1KD cell line; HT-1080 IDH1 knockdown viability, ATP luminescence, 48 h; Potency, µM (series often up to 46.1 µM), inactives show top-dose activity, negative = toxicity, hits mostly cytotoxic; 360,000 tested, 2% active; AID 686971, 2013;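 further: potency means the concentration at half of the fitted maximal effect; 0% = DMSO wells and -100% = cell-free medium wells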
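CellTiter-Glo luminescence after 48 h compound exposure at 37 degrees C of IDH1-knockdown HT-1080 cells in 5% FBS RPMI. %Activity scaled between DMSO wells and cell-free media wells, with curves fitted and assigned curve classes.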
HT1080NT lethal = qHTS for induction of synthetic lethality in tumor cells producing 2HG: qHTS for the HT-1080-NT fibrosarcoma cell line; HT-1080-NT fibrosarcoma viability, CellTiter-Glo ATP luminescence, 48 h; Potency, µM (titrated, usually from 46.1 µM), for the others: top-dose activity, negative = less viability, usual class: cytotoxic; 360,000 tested, 1.6% active;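 further: NT is the 2HG producing partner of a matched IDH1 knockdown line; potency means the concentration at half of the fitted maximal effect; 0% = DMSO-treated cells and -100% = media-only wells without cells; nearly all actives have a fitted effect of over 55% in size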
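Toxicity toward the 2HG-producing NT line was scored as %Activity, normalised to DMSO and no-cell wells, from CellTiter-Glo luminescence after 48 hours' treatment.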
IL-1B inflam inh = qHTS for Inhibitors of Inflammasome Signaling: IL-1-beta AlphaLISA Primary Screen; THP-1 LPS/ATP IL-1B secretion, AlphaLISA, 16 h; active compounds read low; activity change, % at 57.5 µM; AID 743279, 2014; 360,000 tested, 4.7% active; in the data active means activity change below about -50%; inconclusive means mostly about -30% to -49%
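THP-1 cells pretreated 1 hr with compounds (up to 57.5 uM final), then stimulated with LPS (250 ng/mL final) plus ATP (1.25 mM final); secreted IL-1B measured by AlphaLISA after 16 hr, decreased signal indicating inhibition.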
The depositor's hits bear a star; ? = inconclusive; / = no result given; [ ] = remark or other dose. Unless noted, the call rests on the fitted dose curve; in most records, active means well fitted curve in the direction sought with a large enough effect; inconclusive means small, poorly fitted or top-dose-only effect, or another doubt; inactive means no such curve, though single readings can be large; an effect the other way counts as inactive or inconclusive. Unless noted, on the % scale 0 is the no-effect control and ±100 the full control effect.

SMILES | DT40 TDP1 CPT | TDP1 cell noCPT | HT1080 IDH1KD tx | HT1080NT lethal | IL-1B inflam inh
Cc1cc2c(c(-c3cnccn3)c1)OC(CNC(=O)c1cc(Cl)ccc1F)C2 (configuration not stated) | 14% | -14% | / | / | /
O=C(CCCCn1c(=O)[nH]c2ccccc2c1=O)N1CCN(c2cccc(C(F)(F)F)c2)CC1 | 16µM* | ? | -29% | -2% | -27
CCOc1ccc(C(C)=O)cc1N1C(=O)C2C3C=CC(O3)C2C1=O (configuration not stated) | 6.5µM* | 5.2µM* | ? | 6%[9.24 µM] | -10
CCOC(=O)c1cnc(-c2ccccc2)nc1Oc1ccc(OC)cc1 | -1% | 17% | 4% | 2% | 6
CCn1cc(C(=O)O)c(=O)c2cnc(N3CCN(C(=S)NC(=O)c4ccc(Cl)cc4)CC3)nc21 | -9% | 22% | -5% | -1% | ?
CCN1CCN(c2ncc(C(=O)N3CCN(c4ccccc4OC)CC3)c3ccccc23)CC1 | -23% | ? | 18% | 14% | -3
N#Cc1nc(-c2ccc(OCc3ccccc3Cl)cc2)oc1N1CCCCCC1 | ? | 11µM* | / | / | /
Cc1ccc(S(=O)(=O)N2CCOCC2)cc1C(=O)N(C)CCOc1ccc(Cl)cc1 | ? | 16µM* | -22% | ? | -16
COC(=O)[C@]12CCCCC=C1N(CCC1=CCCCC1)C(=O)[C@H](CC(=O)NCc1ccc(OC)c(OC)c1)C2 | ? | ? | -20% | 1% | -12
Cc1nc2c(C(=O)N(C)Cc3ccccc3)c[nH]n2c(=O)c1Cc1ccc(Cl)cc1 | 18µM* | ? | / | / | /
COc1cc(C2c3cc4c(cc3C(O)C3COCC23)OCO4)cc(OC)c1OC (configuration not stated) | ? | ? | ? | 26µM* | 64
CCn1c(SCC(=O)N2CCN(c3ccccc3)CC2)nnc1-c1c[nH]c2ccccc12 | 21µM* | ? | -5% | -1% | 10
O=C(CCn1c(=O)c2cccn2c2cccnc21)Nc1ccccc1Br | -5% | ? | / | / | /
CC1S/C(=N/N=C2CCCCC2)NC1=O (configuration not stated) | 2.9µM* | 10µM* | 13% | 9% | 18
CC(C)(C)OC(=O)C[C@@H]1C/C=C\C[C@H](CC(=O)N(CCO)Cc2ccccc2)C(=O)N2CCC[C@@H]2COC1=O | -21% | -23% | 9% | 0% | -5
Clc1cccc(-c2sc(Nc3ccccc3)n[n+]2-c2ccccc2)c1Cl | ? | 18µM* | 3% | 2% | 0
COc1cccc(CNc2nc3cc(-c4cscc4C)sc3c(=O)n2C)c1 | ? | 21µM* | ? | ? | -57*
Cc1ccc2onc(CC(=O)N3CCN(c4cc(Cl)ccc4C)CC3)c2c1 | ? | 16µM* | / | / | /
O=C(Nc1nnc(-c2ccc3c(c2)CCCC3)o1)c1ccc(Cl)cc1Cl | 13µM* | ? | -29% | ? | 0
Cc1ccccc1C(=O)NCC(=O)OC(C)C(=O)NC(C)CCc1ccccc1 (configuration not stated) | -21% | ? | 4% | 9% | -4
ClCc1nc2ccccc2c2ccccc12 | 4.1µM* | 2.6µM* | 18µM* | 5.8µM* | -8
COc1ccc(S(=O)(=O)N2CC(C)OC(C)C2)cc1C(=O)N1CCCCC1 (configuration not stated) | ? | ? | -2% | 1% | 15
CCOC(=O)[C@]12CCCC=C1N(CCc1ccc(OC)c(OC)c1)C(=O)[C@H](CC(=O)NCCCCc1ccccc1)C2 | ? | 16µM* | ? | ? | -57*
O=C(NC1CCS(=O)(=O)C1)c1cc(-c2ccccc2)nc2ccccc12 (configuration not stated) | 3% | -7% | 10% | 7% | -5
CC(=O)Nc1ccc(-c2cn3cc(C)ccc3n2)cc1 | 9% | 4% | 7% | 1% | -19
SMILES | DT40 TDP1 CPT | TDP1 cell noCPT | HT1080 IDH1KD tx | HT1080NT lethal | IL-1B inflam inh
Cc1ccccc1CN1C(=O)C(O)(c2c[nH]c3ccccc23)c2cc(Cl)ccc21 (configuration not stated) | 16µM* | 18µM* | / | / | /
COc1ccc(C2(C)NC(=O)N(CC(=O)N(c3ccccc3)C3CCS(=O)(=O)C3)C2=O)cc1 (configuration not stated) | 1% | -8% | -7% | 0% | 19
COC(=O)[C@@]12C[C@@H](CC(=O)N3CCSCC3)C(=O)N(Cc3ccccc3)C1=CCC(C)(C)C2 | -16% | ? | 0% | 5% | -11
Cc1nnc(SCC(=O)NNC(=O)c2ccccc2)n1N | -2% | 3% | 6% | ? | 0
CCN(C(=O)Cn1nc(C)n2c(cc3cc(C)ccc32)c1=O)c1ccccc1 | ? | ? | -1% | -1% | -51*
Cc1cccc(C(CC(=O)N2CCCCC2)c2ccccc2)c1O (configuration not stated) | 19% | -5% | 4% | 9% | -2
COc1cc2c(cc1OC)[C@@H]1Cc3ccc(OC)c(OC)c3CN1CC2 | 3% | ? | -14% | -5% | 30
COc1ccccc1C(C(C(=O)c1ccccc1)N1CCOCC1)N1CCOCC1 (configuration not stated) | 14% | -9% | 17% | 16% | 8
O=C(CN1CCN(CC(=O)Nc2ccc(Cl)cc2)CC1)Nc1ccc(F)cc1 | 0% | -4% | 6% | 18% | -11
COc1ccc(-c2nc(S(=O)(=O)c3ccc(C)cc3)c(N3CCCC3)o2)cc1 | -19% | -25% | 14% | 10% | 19
CCOC(=O)c1c(-c2ccc(C)cc2)csc1NC(=O)/C(C#N)=C/c1ccc(O)c(OC)c1 | ? | 15µM* | -2% | -1% | -22
COc1ccc(NC(=O)CSc2nc(N)c3cc4c(nc3n2)CCCC4)cc1 | ? | 15µM* | 2% | -2% | 27
CCN(Cc1ccccc1)S(=O)(=O)c1ccc2c(c1)CC(C)N2C(=O)C1CCC1 (configuration not stated) | ? | 18µM* | / | / | /
CC(C)c1ccc(-c2cc(C(=O)N3CCOCC3)c3cc(Br)ccc3n2)cc1 | ? | ? | -5% | -2% | -73*
COc1ccc(CN2CCN(Cc3ccc4ccccc4c3)CC2)cc1OC | ? | 18µM* | ? | -28% | ?
CC1=C/C(=N\OC(=O)/C=C/c2ccccc2)C(C)=CC1=O | 23µM* | ? | -4% | 8% | -17
